In the library only some 5.3% were active in any assay of this set; here they are far more common.
HIF act: HIF pathway transcriptional activation | U2OS HRE-luciferase reporter, luminescence; normalized: DMSO 0%, desferrioxamine 100% | activation, % at 7.5 µM (by protocol) | hit rate 0.32% among 300,000 | AID 1910;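 active = mean activation of at least 10% of the iron chelator positive control signal, with at least half of replicates also reaching 10%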
PfM18AAP inh: PfM18AAP enzyme inhibition | recombinant PfM18AAP, H-Glu-NHMec fluorogenic cleavage | inhibition, % at 7.35 µM | hit rate 1.2% among 290,000 | AID 1822;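 active = inhibition above the campaign mean inhibition over all tested compounds plus 3 SD, cut at about 28% in these data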
ALR inh: inhibitors of human sulfhydryl oxidase ALR. P55789. purified ALR, DTT oxidation, H2O2 HRP-luminol luminescence. inhibition, % (no concentration beside the values). hit rate 3.8% among 290,000. AID 485317;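 active = mean replicate inhibition above about 79%, with every replicate also reaching it, limit read from the data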
Target sequence (P55789 whole entry, looked up): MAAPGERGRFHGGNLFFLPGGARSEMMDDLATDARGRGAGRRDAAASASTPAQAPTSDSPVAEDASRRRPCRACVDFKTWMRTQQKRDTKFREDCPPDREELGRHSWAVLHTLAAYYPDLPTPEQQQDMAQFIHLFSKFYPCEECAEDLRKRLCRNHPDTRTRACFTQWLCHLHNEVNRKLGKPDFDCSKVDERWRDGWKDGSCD
Mot1-301 SUMO: blocks SUMOylation pathway, rescuing yeast Mot1-301 growth. S. cerevisiae Mot1-301 growth rescue, ATP luminescence, 38.5C; percent above DMSO median, 100 means doubled. growth rescue, % at 18.8 µM. hit rate 1% among 320,000;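 active = every valid replicate shows activation above 250% relative to neutral control wells; inactive = the rest, any valid replicate at or below 250%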
Hits are given with their value; - = inactive; ? = inconclusive; . = not tested or not shown.

SMILES	HIF act	PfM18AAP inh	ALR inh	Mot1-301 SUMO
C=CCSc1nc2sc3c(c2c(=O)[nH]1)CC(C)(CC)OC3 (configuration not stated)	-	-	-	-
COc1ccc2c(c1)-c1nc(NC(=O)c3ccco3)sc1CC2	9.9	-	-	-
CCn1nnc2cc(C(=O)NCCc3ccccc3F)ccc21	-	-	-	-
CCNC(=O)c1sc(=S)n(CC)c1N	-	-	99	-
Cc1ccc(-c2nn(CC(=O)NCC3CCCO3)c(=O)c3ccccc23)cc1 (configuration not stated)	-	-	-	-
C=CCc1c(C)nc(SCC(=C)C)[nH]c1=O	-	-	-	-
CCOC(=O)c1[nH]c(C)c(C(=O)N2CCN(c3ccc(F)cc3)CC2)c1C	-	-	90	-
O=C(CSc1nnc2ccc(-c3ccc(Br)cc3)nn12)NCC1CCCO1 (configuration not stated)	-	.	-	-
CC(=O)Oc1ccc(/C=N/NC(=O)C2CCCN2S(=O)(=O)c2ccc(Cl)cc2)cc1 (configuration not stated)	-	-	100.3	-
O=C(CSc1nnc(CNC(=O)c2ccco2)o1)Nc1ccccc1	-	-	-	-
O=C(COC(=O)C1CCCC1)Nc1ncc(Cl)cc1Cl	-	.	-	-
O=c1c2cc(O)c(O)cc2oc2cc(O)c(C3OC(CO)C(O)C(O)C3O)c(O)c12 (configuration not stated)	-	.	99.3	-
C/C(=N\NC(=O)COc1cc(C)cc(C)c1)c1ccc(N2CCOCC2)cc1	-	-	.	-
O=C(CN1CC[n+]2c(-c3cccs3)csc21)c1ccc(Br)cc1	-	-	98.4	-
Cc1ccc(S(=O)(=O)Oc2ccc(/C=C3\C(=N)N4N=C(S(C)(=O)=O)SC4=NC3=O)cc2)cc1	-	-	91.7	-
NNC(=O)c1cc(-c2ccccc2)sc1N	-	-	97.1	-
CCNC(=S)/N=C(/Nc1ccccc1)Nc1nc(C)cc(C)n1	-	29.8	.	-
O=c1c2ccc(Cl)cc2[nH]c(=S)n1CCCN1CCOCC1	-	-	95	-
CC(C)(C)NC(=O)COC(=O)c1ccc(Cl)nc1	71	-	-	-
CC1=NC(C#N)=C(C#N)NC(C)(C)C1	28	-	-	-
Cc1ccc(C(=O)NC(=S)NNC(=O)c2ccc([N+](=O)[O-])cc2)cc1	-	-	99	-
CCCC1CCC(=C(C#N)C(N)=O)CC1 (configuration not stated)	?	-	-	-
Cc1onc(-c2ccccc2)c1C(=O)N/N=C/c1cccc(O)c1	-	-	-	-
COCCCNC(=O)c1ccc(S(=O)(=O)c2ccc(C)cc2)c(NC(C)=O)c1	-	-	.	-
CC(=O)Nc1ccc2nc(-c3ccncc3)[nH]c2c1	-	-	-	-
SMILES	HIF act	PfM18AAP inh	ALR inh	Mot1-301 SUMO
COc1cccc2c(=O)n(CC(=O)N3CCCc4ccccc43)ccc12	-	-	.	-
Cc1nc2c(C(=O)N3CCOCC3)cnn2c(C)c1Cc1cccc(Cl)c1	-	-	-	-
CCN(CCO)c1nc(SC)nc2c1sc1nc(-c3ccco3)c3c(c12)CCC3	-	-	97.0	-
Cc1ccc(SCC(=O)Nc2ccc(F)cc2[N+](=O)[O-])cc1C	-	-	96	-
O=C(CSc1nc(O)c(C(c2ccccc2)c2ccccc2)c(=O)[nH]1)N1CCOCC1	-	-	91	-
Cn1cnnc1Sc1nc2ccccc2nc1NS(=O)(=O)c1ccccc1	.	-	-	-
COc1ccccc1NC(=O)C(Sc1ccccc1)c1ccccc1 (configuration not stated)	-	-	84	-
O=C(NC(=S)Nc1cccc2cc(O)ccc12)c1ccco1	-	-	94.5	-
COc1ccc(-c2csc(/C(C#N)=C(\O)CSc3nccn3C)n2)cc1OC	-	-	86	-
COc1ccc(/C=C2/SC(=O)N(CC(=O)Nc3cc(C)on3)C2=O)cc1OC	-	-	-	-
CCC(=O)/C=C1\Sc2ccc(OC)cc2N1CC	-	-	?	-
CN1C(=O)C2(NCCc3c2[nH]c2ccccc32)c2ccccc21 (configuration not stated)	-	-	.	-
N#Cc1c(SCC(=O)Nc2ccc(C(F)(F)F)cc2)sc2c(O)cc(=O)[nH]c12	-	-	95	-
CN(C)Cc1ccccc1Sc1ccc(O)cc1O	-	-	100	-
O=C(NCC1CCCO1)c1cc([N+](=O)[O-])ccc1Cl (configuration not stated)	-	-	95	-
O=C(O)CC1CCS(=O)(=O)C1 (configuration not stated)	-	-	-	-
O=C(Nc1ccc(Br)cc1Br)c1cccc2c1C(=O)N(C1CCCCC1)C2	-	-	-	-
COc1ccc(-c2c3c(=O)n(C)c(=O)n(C)c3cn2-c2cc(OC)ccc2OC)cc1	-	-	-	.
Cc1ccc(Sc2ncnc3onc(C)c23)cc1	.	-	99.2	-
O=C(NC(=S)Nc1cccc2ncccc12)c1ccco1	-	-	-	-
CCOc1ccc(CCNC(=O)C2CCN(c3nnc(-n4cccc4)s3)CC2)cc1	-	-	-	-
N#Cc1c(/N=C/c2ccc(Br)s2)sc2c1CCC2	.	-	.	.
Cc1cc(C)c(C)c(S(=O)(=O)N2CCC(C(=O)NCC(c3ccccc3)N(C)C)CC2)c1C (configuration not stated)	-	-	-	-
COc1ccc(OC)c(S(=O)(=O)NCCS(=O)(=O)N2CCN(c3ccccc3)CC2)c1	-	-	-	-
CC1CCC2C(C1)Nc1c(C(=O)O)cccc1C2(C)C (configuration not stated)	-	-	98	-
SMILES	HIF act	PfM18AAP inh	ALR inh	Mot1-301 SUMO
Cc1oc(-c2ccccc2)nc1CS(=O)CC(=O)NC1CCCCCC1 (configuration not stated)	-	-	100	-
O=C(Nc1cc(C(F)(F)F)ccc1-n1cncn1)c1ccc(-c2ccccc2)cc1	-	-	.	-
CCOC(=O)C1(CCc2ccccc2)CCN(C(=O)Cc2nonc2C)CC1	-	-	100	-
CCOC(=O)C1CCN(C(=O)C2CCCN(c3ncnc4c3nc3n4CCCCC3)C2)CC1 (configuration not stated)	400	-	-	-
O=c1cc(-c2ccc(O)cc2)oc2c([C@@H]3O[C@H](CO)[C@@H](O)[C@H](O)[C@H]3O)c(O)c([C@@H]3O[C@H](CO)[C@@H](O)[C@H](O)[C@H]3O)c(O)c12	-	-	.	-
CC(C)(C)C(=O)c1sc(Nc2ccccc2)nc1N	-	-	97.5	-
CCOc1cc(/C=C(\C#N)c2nc3ccccc3[nH]2)ccc1OC(C)C(=O)O (configuration not stated)	-	-	98	-
CCCCNC(=O)c1onc(CCl)c1C(=O)OC	-	-	97.1	-
Cc1nc2ccc(S(=O)(=O)Nc3ccccc3C)cc2s1	-	-	-	-
S=c1[nH]nc(Cc2noc3ccccc23)n1-c1ccc(Cl)cc1	-	-	92	-
CC(=O)c1ccc(-n2c(-c3cc(-c4ccco4)[nH]n3)n[nH]c2=S)cc1	-	-	?	-
COc1ccc(C(=O)CSc2nnc(CNC(=O)c3ccc(OC)c(OC)c3)n2C)cc1	-	-	-	.
CCN(CC(=O)Nc1ccc2c(c1)OCCO2)C(=O)CCc1ccccc1Cl	.	.	-	-
COc1ccc(Br)cc1/C=N/Nc1cccc(C(=O)O)c1	-	-	.	-
COc1ccc(NC(=O)C/C(C)=N/NC(=O)c2ccco2)c([N+](=O)[O-])c1	-	-	-	-
Nc1c(C=C2C=CC(=O)C=C2)c(=O)nc2sc(CC(=O)N3CCOCC3)nn12	-	-	98	-
